E coli growth-1: E. coli growth inhibition, primary screen, OD600. OD600 absorbance (test concentration not listed). hit rate 0.21% among 330,000. AID 1053175, 2014. Escherichia coli growth, 23 h; active compounds read low;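 active = OD600 absorbance below the run mean of sample wells minus 3.6 SD, in any replicate, cut at about 0.56 in these data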
AddAB inh: growth inhibition of E. coli expressing H. pylori AddAB, primary screen, AddAB inhibitor project, absorbance | hit rate 0.29% among 330,000 | inhibition, % at 11.9 µM; in the data active = inhibition above about 12%;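 also: 0% = vehicle wells of infected cells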
E coli growth-2: E. coli V3065 growth inhibition, primary screen, counter-screen for AddAB inhibitor project, absorbance, OD600. AID 449728, 2010. 18 h. hit rate 0.27% among 330,000. inhibition, % at 11.9 µM;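 active = inhibition above the campaign's mean inhibition across all tested compounds plus 3 SD, cut at about 9.9% in these data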;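 also: uninfected addAB+ strain grown without phage in ampicillin broth; 0% = DMSO wells and 100% = ciprofloxacin 0.95 µg/ml wells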
Tat transport: E. coli Tat export inhibitors, primary screen, MC4100, TorA-mCherry reporter, fluorescence, single point. hit rate 0.036% among 340,000. inhibition, % at 10 µM. AID 488895, 2010;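 active = mean replicate inhibition at least 50% and at least half of replicates individually reaching 50%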;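 also: exported cargo escapes ClpAP degradation while cytoplasmic cargo is degraded and loses fluorescence; 0% = median of neutral control wells and 100% = median of NaSCN control wells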
phage Ecoli inh: growth loss of phage-infected E. coli, primary screen, RecBCD inhibitor project, absorbance, with phage, HTS; inhibition, % at 11.9 µM; hit rate 0.26% among 360,000; in the data active = inhibition above about 11%
Starred values were filed as active, the others as inactive; x = not tested or not shown. Shown are actives, neighbours in structure and some others; about 0.5% of the full set was active somewhere.

SMILES	E coli growth-1	AddAB inh	E coli growth-2	Tat transport	phage Ecoli inh
CCN(Cc1ccccc1)c1ccc(/C=N/N2CCOCC2)cc1	x	-0.8	1.6	-5.8	3.3
O=C(COc1ccc([N+](=O)[O-])cc1)Nc1cc(S(=O)(=O)N2CCCCC2)ccc1N1CCCCC1	0.721	0.3	-0.7	63.8*	4.0
CCN(Cc1ccccc1)c1ccc(C=NN=C(N)N)cc1	0.502*	x	x	x	x
CNC(=O)Cn1ncc2c(C)n(Cc3ccc(C)cc3)c(C)c2c1=O	0.636	0.3	0.2	-0.9	2.2
CCC[C@@H](CN1CCC[C@H]1CN1C(N)=NC[C@@H]1Cc1ccccc1)N1C[C@@H](Cc2ccccc2)N(CCc2ccc(Cl)c(Cl)c2)C1=N	x	2.4	3.1	2.5	4.2
CCC[C@@H](CN1CCC[C@H]1CN1C(N)=NC[C@H]1CC(C)C)N1C[C@@H](Cc2ccccc2)N(CCc2ccc(Cl)c(Cl)c2)C1=N	0.0585*	4.5	8.0	0.0	0.7
CC(=O)Nc1ccc(S(=O)(=O)N2CCN(c3cc(C(F)(F)F)ccn3)CC2)cc1	0.11*	-0.8	-2.4	2.6	0.5
COCCCNC(=O)CCC(=O)NNc1nc2ccccc2c2nc(-c3ccccc3)nn12	0.698	0.8	0.4	-3.0	2.8
O=[N+]([O-])c1ccc(Sc2cccc[n+]2[O-])c2nonc12	0.0865*	x	x	139.3*	60.1*
CS(=O)(=O)N1CCN(CCN2C(=O)c3cccc4cccc(c34)C2=O)CC1	0.685	-0.5	-0.4	-1.0	2.8
Cc1cc(-c2n[nH]c(=S)n2N=C/C(Br)=C/c2ccccc2)n[nH]1	0.0585*	x	x	x	x
O=C(COc1c(Br)cc(Br)c2cccnc12)N1CCc2ccccc2C1	0.439*	-3.4	-8.6	2.8	x
CNc1cccnc1C=NNC(N)=S	x	x	x	-10.0	4.3
O=C(NC(=S)NNC(=O)c1cnccn1)c1ccc(F)cc1	0.405*	5.3	3.1	5.1	3.0
COc1ccccc1NC(c1cccnc1)c1ccc2cccnc2c1O (configuration not stated)	0.738	6.4	-3.0	-0.6	7.5
CCN1CCN(C(=O)N(c2ccccc2)c2ccccc2)CC1	0.694	-3.9	-2.2	1.2	1.8
O=C(Nc1ccccc1)Nc1ncc([N+](=O)[O-])s1	0.362*	x	x	21.8	4.5
Cc1ccc(Cn2c(N)nc3ccccc32)cc1	x	5.7	2.1	-4.4	3.5
CC12CCC(C(=O)N(CSC(=S)NN=Cc3ccccc3)C1=O)C2(C)C (configuration not stated)	0.651	x	x	x	x
Cc1cnnn1-c1ccc(C(=O)CCl)cc1	0.508*	3.1	2.4	-16.1	2.4
COCCCNC(=O)CSc1ccsc1[N+](=O)[O-]	0.686	11.6	11.2*	-2.9	5.6
CCOC(=O)c1cccnc1SCC(=O)NC(C)CC (configuration not stated)	0.659	1.1	4.0	-6.8	2.1
CN(C)c1ccc(/C=N\NC(=S)SCN2C(=O)C3CCC(C)(C2=O)C3(C)C)cc1 (configuration not stated)	x	7.2	14.6*	0.7	4.1
O=C(NN1C(=O)c2ccccc2NC1c1ccc([N+](=O)[O-])o1)c1ccc(Br)cc1 (configuration not stated)	0.687	3.1	1.9	-1.6	4.9
S=C(NCc1ccco1)Nc1ccc(Cl)c(Cl)c1	0.47*	8.9	8.3	-2.5	8.7
CC(C)NC(=O)C1(C)CCN1Cc1cccc(Cl)c1 (configuration not stated)	x	x	x	x	0.0
CCCOc1ccc(C(=O)NNC(=S)NC(C)=O)cc1	0.273*	3.7	-7.1	-19.2	6.8

Assay outcomes (PubChem BioAssay)
